Among the data in paper PMC5700166 are binding signal values, retold here.

What all share (assay): protein-binding microarray (PBM); PBM: ~300 nM protein, 6 mM HEPES pH 7.8, 80 mM KCl, 0.5 mM EDTA, 0.5 mM EGTA, 6% glycerol, 35 ng/ul poly-dIdC, 1% milk, 1 h, room temperature; Ap Aiptasia and Nv Nematostella (sea anemones) / Co Capsaspora / Aq Amphimedon (sponge) / Dm Drosophila / Hu human; RHD is the Rel homology domain; high values mean tight binding
Conditions in all cases: dsDNA, one strand shown

The target of assay [1] is T1, GST-Ap-NF-kB RHD (Exaiptasia pallida (Aiptasia), UniProt A0A913YAJ5 2-422).
T1 sequence: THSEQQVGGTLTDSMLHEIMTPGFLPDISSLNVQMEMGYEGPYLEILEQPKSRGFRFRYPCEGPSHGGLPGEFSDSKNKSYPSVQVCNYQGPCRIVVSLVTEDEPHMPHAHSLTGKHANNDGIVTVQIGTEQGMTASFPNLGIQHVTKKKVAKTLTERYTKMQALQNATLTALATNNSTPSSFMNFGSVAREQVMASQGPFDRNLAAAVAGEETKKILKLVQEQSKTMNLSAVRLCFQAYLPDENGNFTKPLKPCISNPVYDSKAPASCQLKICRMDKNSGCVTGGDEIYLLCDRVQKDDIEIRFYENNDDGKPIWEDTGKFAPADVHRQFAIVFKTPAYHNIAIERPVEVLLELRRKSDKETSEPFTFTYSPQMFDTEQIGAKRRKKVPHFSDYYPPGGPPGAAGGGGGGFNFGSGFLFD

The target of assay [2] is T2, GST-Nv-NF-kB (Cys allele) (Nematostella vectensis, UniProt E5G601 2-411).
T2 sequence: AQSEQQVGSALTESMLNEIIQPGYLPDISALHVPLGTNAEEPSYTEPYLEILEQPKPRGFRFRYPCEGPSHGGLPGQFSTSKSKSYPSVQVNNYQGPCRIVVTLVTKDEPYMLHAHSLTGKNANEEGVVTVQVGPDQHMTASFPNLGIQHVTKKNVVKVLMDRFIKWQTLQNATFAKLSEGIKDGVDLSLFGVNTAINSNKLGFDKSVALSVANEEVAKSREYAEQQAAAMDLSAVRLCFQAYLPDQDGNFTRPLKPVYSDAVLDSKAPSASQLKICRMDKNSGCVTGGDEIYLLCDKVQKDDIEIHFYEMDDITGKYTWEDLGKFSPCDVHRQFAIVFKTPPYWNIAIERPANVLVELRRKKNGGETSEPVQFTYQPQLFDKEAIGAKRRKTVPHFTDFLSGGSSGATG

In assay [3] the target is T3, GST-Nv-NF-kB (Ser allele) (Nematostella vectensis, UniProt A7UNT2 2-411).
T3 sequence: T2 sequence with Q21R, C66S, S207N, E215Q, V217A, E225K, A268E, D399E

For assay [4], the target named is T4, GST-Co-NF-kB (Capsaspora owczarzaki, UniProt F1ARL5 200-546).
T4 sequence: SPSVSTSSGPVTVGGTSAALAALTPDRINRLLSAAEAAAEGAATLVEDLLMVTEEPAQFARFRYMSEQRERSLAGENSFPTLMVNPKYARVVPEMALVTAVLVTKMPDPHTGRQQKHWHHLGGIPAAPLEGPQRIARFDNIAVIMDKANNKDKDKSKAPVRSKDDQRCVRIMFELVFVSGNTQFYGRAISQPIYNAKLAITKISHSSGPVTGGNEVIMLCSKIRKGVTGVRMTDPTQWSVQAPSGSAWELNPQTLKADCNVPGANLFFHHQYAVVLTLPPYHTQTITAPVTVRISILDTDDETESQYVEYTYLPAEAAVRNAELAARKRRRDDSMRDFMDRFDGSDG

For assay [5], the target named is T5, GST-Dm-Relish (Drosophila melanogaster, UniProt Q94527 99-473).
T5 sequence: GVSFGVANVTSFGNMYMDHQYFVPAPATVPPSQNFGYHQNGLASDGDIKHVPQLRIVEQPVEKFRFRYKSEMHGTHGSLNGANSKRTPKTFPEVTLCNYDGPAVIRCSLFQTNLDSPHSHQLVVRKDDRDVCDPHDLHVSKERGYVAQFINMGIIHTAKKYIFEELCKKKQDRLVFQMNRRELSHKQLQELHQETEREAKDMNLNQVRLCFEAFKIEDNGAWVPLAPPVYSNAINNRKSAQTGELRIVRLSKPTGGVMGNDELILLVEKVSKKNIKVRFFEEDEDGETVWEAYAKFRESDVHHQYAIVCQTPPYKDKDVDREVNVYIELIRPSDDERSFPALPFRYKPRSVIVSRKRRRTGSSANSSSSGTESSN

For assay [6], the target named is T6, GST-Aq-NF-kB (Amphimedon queenslandica, UniProt A9Y5G7 2-389).
T6 sequence: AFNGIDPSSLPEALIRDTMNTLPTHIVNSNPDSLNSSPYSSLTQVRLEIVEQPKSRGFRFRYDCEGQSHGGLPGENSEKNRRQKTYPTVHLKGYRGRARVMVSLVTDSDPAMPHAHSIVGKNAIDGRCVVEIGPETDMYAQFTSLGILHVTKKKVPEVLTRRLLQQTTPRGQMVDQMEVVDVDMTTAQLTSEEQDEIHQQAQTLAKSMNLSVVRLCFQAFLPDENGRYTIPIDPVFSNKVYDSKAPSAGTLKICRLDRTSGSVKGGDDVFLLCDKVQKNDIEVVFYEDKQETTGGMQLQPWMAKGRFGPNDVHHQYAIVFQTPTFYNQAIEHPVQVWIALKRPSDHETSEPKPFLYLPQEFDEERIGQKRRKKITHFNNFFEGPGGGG

Assay [7] deals with GST-Hu-p50 (Homo sapiens, UniProt P19838 7-356).

Positions count from the first letter of the chain named.

Sequence of GST-Hu-p50 (P19838 7-356): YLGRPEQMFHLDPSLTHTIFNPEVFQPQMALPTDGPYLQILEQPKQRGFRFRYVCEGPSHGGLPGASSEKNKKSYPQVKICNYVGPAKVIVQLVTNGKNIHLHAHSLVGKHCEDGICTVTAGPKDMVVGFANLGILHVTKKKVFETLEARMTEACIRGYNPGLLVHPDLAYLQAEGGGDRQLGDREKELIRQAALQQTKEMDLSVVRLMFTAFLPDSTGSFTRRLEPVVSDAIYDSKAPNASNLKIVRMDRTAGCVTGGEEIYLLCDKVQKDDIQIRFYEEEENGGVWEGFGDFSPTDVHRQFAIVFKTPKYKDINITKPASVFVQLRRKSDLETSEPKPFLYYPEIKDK

Consider “CCGATTAACATCAGGGGGATTCATGATGTTAATCGGGTCTTGATTCGCTTGACGCTGCTG”, for which the binding signal in assay [1] came out at 8.54 z-score; in assay [2], 7.43 z-score; in assay [3] it was 8.48 z-score; in assay [4], 5.63 z-score; in assay [5], 7.41 z-score; in assay [6], 6.1 z-score. For the same sequence, in assay [7], the binding signal is 7.07 z-score.
On to “CCGATTAACATCACATTTCCCCCTGATGTTAATCGGGTCTTGATTCGCTTGACGCTGCTG”, for which the binding signal amounted to 6.84 z-score in assay [1]; 6.99 z-score in assay [2]; 10.2 z-score in assay [3]; 9.84 z-score in assay [4]; 4.03 z-score in assay [5]; 5.23 z-score in assay [6]. The sequence also gave a binding signal in assay [7] of 6.55 z-score.
With “CCGATTAACATCAGGGGGAAAGATGATGTTAATCGGGTCTTGATTCGCTTGACGCTGCTG”, the binding signal in assay [1] was determined as 5.81 z-score; in assay [2], 5.7 z-score; in assay [3], 7.72 z-score; in assay [4], 8.03 z-score; in assay [5], 2.89 z-score; in assay [6], 5.04 z-score. In addition, the binding signal in assay [7] is 5.75 z-score.
Consider “CCGATTAACATCACCCTGGGAAATGATGTTAATCGGGTCTTGATTCGCTTGACGCTGCTG”, for which the binding signal was 1.68 z-score in assay [1]; 1.49 z-score in assay [2]; 1.51 z-score in assay [3]; 3.42 z-score in assay [4]; 1.08 z-score in assay [5]; 1.74 z-score in assay [6]. For the same sequence, the binding signal in assay [7] is 2.25 z-score.
Regarding “CCGATTAACATCACTGTTTCCCCTGATGTTAATCGGGTCTTGATTCGCTTGACGCTGCTG”, the binding signal in assay [1] came to 5.28 z-score; in assay [2] it was 7.06 z-score; in assay [3], 9.29 z-score; in assay [4], 7.92 z-score; in assay [5] it was 2.5 z-score; in assay [6], 4.25 z-score. In assay [7], the binding signal is 4.88 z-score.
For the sequence “CCGATTAACATCACAACTTTCCCTGATGTTAATCGGGTCTTGATTCGCTTGACGCTGCTG”, the binding signal in assay [1] was determined as 3.73 z-score; in assay [2], 5.95 z-score; in assay [3], 6.13 z-score; in assay [4], 4.34 z-score; in assay [5] it was 2.04 z-score; in assay [6], 5.94 z-score. The sequence further displayed a binding signal in assay [7] of 4.21 z-score.
Take “CCGATTAACATCAAAATTCCCCCTGATGTTAATCGGGTCTTGATTCGCTTGACGCTGCTG”: the binding signal in assay [1] is 10.1 z-score; in assay [2], 11.6 z-score; in assay [3], 13.3 z-score; in assay [4] it was 11.3 z-score; in assay [5], 9.16 z-score; in assay [6] it was 9.32 z-score. In addition, the binding signal in assay [7] amounted to 8.09 z-score.
In the case of “CCGATTAACATCAGGGAAGCCCCTGATGTTAATCGGGTCTTGATTCGCTTGACGCTGCTG”, the binding signal stood at 9.42 z-score in assay [1]; 10.8 z-score in assay [2]; 7.12 z-score in assay [3]; 1.97 z-score in assay [4]; 10.3 z-score in assay [5]; 9.75 z-score in assay [6]. Further, in assay [7], the binding signal came to 6.02 z-score.
For the sequence “CCGATTAACATCAAGTCCCCCCCTGATGTTAATCGGGTCTTGATTCGCTTGACGCTGCTG”, the binding signal in assay [1] turned out to be 6.57 z-score; in assay [2], 4.81 z-score; in assay [3], 5.16 z-score; in assay [4], 6.94 z-score; in assay [5] it was 5.61 z-score; in assay [6] it was 5.07 z-score. In assay [7], this sequence gave a binding signal of 4.23 z-score.
With “CCGATTAACATCAAATAAGTCCCTGATGTTAATCGGGTCTTGATTCGCTTGACGCTGCTG”, the binding signal in assay [1] was found to be 4.69 z-score; in assay [2] it was 6.71 z-score; in assay [3], 7 z-score; in assay [4], 1.42 z-score; in assay [5] it was 5.96 z-score; in assay [6] it was 6.24 z-score. In addition, in assay [7], the binding signal is 4.56 z-score.
Take “CCGATTAACATCAGCAATTCCCCTGATGTTAATCGGGTCTTGATTCGCTTGACGCTGCTG”: the binding signal was determined as 7.03 z-score in assay [1]; 7.8 z-score in assay [2]; 9.25 z-score in assay [3]; 5.7 z-score in assay [4]; 3.8 z-score in assay [5]; 5.36 z-score in assay [6]. Further, the binding signal in assay [7] came to 6.4 z-score.
For “CCGATTAACATCAGGAATTTCCCTGATGTTAATCGGGTCTTGATTCGCTTGACGCTGCTG”, the binding signal came to 6.77 z-score in assay [1]; 10.1 z-score in assay [2]; 6.94 z-score in assay [3]; 4.93 z-score in assay [4]; 5.72 z-score in assay [5]; 10.8 z-score in assay [6]. The sequence also displayed a binding signal in assay [7] of 6.03 z-score.
